Sampled rows, rich in hits. Any-hit rate of the full collection: about 15%.
DT40 TDP1 no CPT: qHTS for Inhibitors of human tyrosyl-DNA phosphodiesterase 1 (TDP1): qHTS in cells in absence of CPT; AID 686978, 2013; DT40 Tdp1-/- hTDP1 cells, no CPT, ATP luminescence, 48 h; 420,000 tested, 15% active; Potency, µM (titrated, usually from 46.2 µM), for the others: at the top dose activity change, negative = growth inhibition, usual class: inhibitors; note: nearly all actives have a fitted effect of over 55% in size
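Chicken DT40 Tdp1-/- cells complemented with human TDP1, screened without camptothecin (DMSO vehicle only), 400 cells/well. Compounds pin-transferred, cells incubated at 37 °C for at least 48 hr. Growth read as ATP-dependent luminescence (CellTiter-Glo, 30 min at RT).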
ELG1 repair inh: ELG1-dependent DNA repair inhibition | AID 504467 | HEK293T ELG1-luciferase reporter, luminescence, 16 h; DNA damage induced by 5-fluorouridine | Potency, µM (titrated, usually from 46.1 µM), without a hit: top-dose activity change, negative = inhibition, most hits filed as inhibitors | 330,000 tested, 2.3% active; note: nearly all actives have a fitted effect of over 55% in size
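Cells (2,000 per well) received 5-fluorouridine plus test compound or DMSO and were incubated 16 hr at 37 °C, 5% CO2. Luciferase activity was read by luminescence 30 min after ONE-Glo addition; signal suppression marked inhibition of damage-induced ELG1 function.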
RORgamma inh: ROR gamma (mouse) transcription inhibition. 310,000 tested, 5.4% active. Drosophila S2 Gal4-RORgamma UAS-luciferase reporter, 20 h. Potency, µM (series often up to 53.6 µM), inactives show at the top dose activity change, negative = inhibition, usual class: inhibitors; note: nearly all actives have a fitted effect of over 60% in size
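A Gal4/UAS one-hybrid system in insect cells: metallothionein-promoter Gal4–ROR gamma fusion plus Photinus luciferase reporter. Copper sulfate 700 uM final, 20 hr ambient incubation, luminescent detection after 10 min with reagent.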
ALOX12 inh: ALOX12 (human) lipoxygenase inhibition; P18054; purified 12hLO, xylenol orange hydroperoxide absorbance; Potency, µM (series often up to 108 µM), for inactives: at the top dose activity change, negative = inhibition, hits mostly inhibitors; 580,000 tested, 1.1% active
Target sequence (P18054 whole entry, looked up): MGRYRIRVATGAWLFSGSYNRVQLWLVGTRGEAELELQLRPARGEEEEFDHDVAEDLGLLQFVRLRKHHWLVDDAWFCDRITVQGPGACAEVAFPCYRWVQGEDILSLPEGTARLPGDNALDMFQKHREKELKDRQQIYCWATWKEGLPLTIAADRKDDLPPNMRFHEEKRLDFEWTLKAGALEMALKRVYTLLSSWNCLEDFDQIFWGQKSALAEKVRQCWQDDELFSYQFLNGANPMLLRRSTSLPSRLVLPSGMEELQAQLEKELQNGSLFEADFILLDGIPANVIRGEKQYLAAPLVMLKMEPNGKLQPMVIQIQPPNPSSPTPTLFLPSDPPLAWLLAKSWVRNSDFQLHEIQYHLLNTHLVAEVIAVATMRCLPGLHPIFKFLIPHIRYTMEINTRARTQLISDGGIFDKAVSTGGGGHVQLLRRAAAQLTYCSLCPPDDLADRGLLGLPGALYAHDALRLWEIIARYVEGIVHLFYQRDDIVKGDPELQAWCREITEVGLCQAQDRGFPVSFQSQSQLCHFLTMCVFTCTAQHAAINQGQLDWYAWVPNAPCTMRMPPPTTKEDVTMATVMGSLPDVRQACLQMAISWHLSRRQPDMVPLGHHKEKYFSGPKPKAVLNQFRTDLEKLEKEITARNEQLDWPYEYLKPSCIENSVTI
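Purified human 12hLO (150 nM final) in 25 mM Hepes, 0.01% Triton X-100, pH 7.0 was preincubated 15 min at room temperature with compound. Then 40 uM arachidonic acid was added, 30 min. Hydroperoxide was read by Fe-XO absorbance ratio 573/405 nm.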
DT40 TDP1 CPT: growth inhibition of DT40 Tdp1-/-;hTDP1 cells with camptothecin (screen for TDP1 inhibitors); 420,000 tested, 12% active; AID 686979; chicken DT40 Tdp1-/-;hTDP1 cells + 20 nM CPT, ATP luminescence, 48 h; Potency, µM (doses to about 46.2 µM), for the others: top-dose activity change, negative = growth inhibition, usual class: inhibitors; note: nearly all actives have a fitted effect of over 55% in size
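Chicken DT40 Tdp1-/- cells complemented with human TDP1, 400 cells/well, exposed to compounds plus 20 nM camptothecin for at least 48 h at 37 C; viability read as ATP content by CellTiter-Glo luminescence.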
Gal4-VP16 FLuc: counter-screen for ROR gamma inhibitors: Gal4-VP16 reporter; 310,000 tested, 3.5% active; Drosophila S2 Gal4-VP16 UAS-luciferase, luminescence, 20 h; Potency, µM (titrated, usually from 53.6 µM), for the others: top-dose activity, negative = inhibition, actives largely listed as inhibitors; AID 2546;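 note: Gal4-VP16 expression switched on by copper sulfate through the metallothionein promoter; nearly all actives have a fitted effect of over 50% in size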
Numbers without * were called inactive; ? = inconclusive; . = no result given; [ ] = dose if it differs, or a comment. Calls come from the whole dose curve; as a rule, active = well fitted curve in the direction sought with a large enough effect; inconclusive = small, poorly fitted or top-dose-only effect, or another doubt; inactive = no such curve, though single readings can be large; an effect the other way counts as inactive or inconclusive. % is set by controls: 0 for no effect and ±100 for the full control effect; potency is the fitted concentration of half-maximal effect.

SMILES	DT40 TDP1 no CPT	ELG1 repair inh	RORgamma inh	ALOX12 inh	DT40 TDP1 CPT	Gal4-VP16 FLuc
CN(C)c1nc(N/N=C/c2ccccc2O)nc(Nc2ccc(F)cc2)n1	0.58µM*	?	0.22µM*	-11%	2.3µM*	1.1µM*
CCc1ccc(C(=O)N(Cc2ccncc2)C2CC2)s1	.	.	.	-10%	.	.
COCCCNc1nc2c(c(=O)[nH]c(=O)n2C)n1CCCc1ccccc1	-13%	?	-1%	0%	10%	-10%
O=C(CN1C(=O)C2C3C=CC(C3)C2C1=O)OCC(=O)c1ccc([N+](=O)[O-])cc1 (configuration not stated)	?	?	32%	-16%	?	-1%
Cc1ccc2c(CN3CCN(Cc4ccccc4)CC3)cc(=O)oc2c1	-17%	?	-1%	-1%	-25%	10%
O=C(NCc1ccccc1S(=O)(=O)N1CCOCC1)c1cccc(Br)c1	.	.	.	4%	.	.
O=C(/C=C/c1cccc(O)c1)c1cccc(O)c1	.	.	.	-22%	.	.
Cc1ccc(Cn2nc(C)c(C(=O)NCC(c3cccs3)N3CCOCC3)c2Cl)cc1 (configuration not stated)	23µM*	5.6µM*	.	-14%	21µM*	.
COc1cc2c(cc1OC)C(C)=NCC2	-2%	8%	-1%	-11%	16µM*	6%
CN1CCC(Oc2ccc(C(N)=O)cn2)CC1	.	.	.	19%	.	.
COCCNC(=O)CCc1c(C)nn(-c2ccc(F)cc2)c1Oc1ccccc1C	.	.	.	62%	.	.
O=C(c1ccc(C(F)(F)F)cc1)N1CCN2C(=O)N(Cc3ccc(F)cc3)C[C@H]2C1	.	.	.	5%[176 µM]	.	.
CC1(C)CC(=O)c2cc(C#N)c(SCc3ccccc3)nc2C1	.	.	.	-2%	.	.
Nc1ncc(-c2ccccc2)n1CC1CCCO1 (configuration not stated)	18µM*	10%	13µM*	0%	?	?
COc1ccc(NC(=O)c2ccc3c(c2)c(C)c(C)n3Cc2ccc(F)cc2)cc1	4.6µM*	.	.	0%	5.2µM*	.
Cn1nc([N+](=O)[O-])nc1Sc1nnc(-c2ccccc2)o1	4.6µM*	?	?	-3%	5.2µM*	?
Cc1ccccc1Cn1c2ccccc2c2cnn(CC(=O)NC(C)CCc3ccccc3)c(=O)c21 (configuration not stated)	9.2µM*	.	.	-10%	9.2µM*	.
CC(NC(=O)C1CCN(CCOc2ccc(Cl)cc2)CC1)c1cccc2ccccc12 (configuration not stated)	?	.	.	22µM*	16µM*	.
O=C(C1CCN(c2nc(-c3ccccc3)nc3c2CCC3)CC1)N1C[C@H]2CC[C@H]1C2	.	.	.	28%	.	.
O=C(NNc1ccccc1[N+](=O)[O-])Nc1ccccc1	?	3%	5%	-28%	15µM*	2%
CCC(C)Nc1nc(-c2ccccn2)nc2ccccc12 (configuration not stated)	3.7µM*	?	0.71µM*	19%	4.1µM*	3.5µM*
O=S(=O)(c1c(Cl)cccc1Cl)N1CCCC1c1nnc2ccccn12 (configuration not stated)	.	.	.	-19%	.	.
COc1ccc(NC(=O)CC(c2ccccc2)c2ccco2)cc1 (configuration not stated)	16µM*	-14%	?	6%	?	1%
c1coc(CNc2c3c(nc4ccccc24)CCC3)c1	23µM*	-17%	-28%	0%	16µM*	-2%
CSCC[C@H](NC(=O)c1ccc(Cl)c([N+](=O)[O-])c1)c1nc2ccccc2[nH]1	?	11%	1%	?	?	?
SMILES	DT40 TDP1 no CPT	ELG1 repair inh	RORgamma inh	ALOX12 inh	DT40 TDP1 CPT	Gal4-VP16 FLuc
Cc1ccc(Nc2nc(NCCO)c3ccccc3n2)cc1C	16µM*	-1%	-30%[1.91 µM]	?	?	-24%
COc1ccccc1-c1noc(CCC(=O)N2CCN(c3cc(C)ccc3C)CC2)n1	15µM*	?	.	-7%	?	.
Cn1cnc([N+](=O)[O-])c1Cl	?	0%	2%	9%	?	2%
Cc1ccc(OCc2nc(C#N)c(NCc3ccncc3)o2)c(C)c1	.	.	.	-18%	.	.
COc1ccc(-c2cc(C)no2)cc1S(=O)(=O)NCc1cccs1	15µM*	.	.	?	15µM*	.
CCOc1cc(-c2nc3ccccn3c2NCC2CCCO2)ccc1O (configuration not stated)	-17%	?	13%	?	-35%	?
COc1ccc(CCNC(=O)CCc2c(C)nn(C)c2C)cc1OC	.	.	.	-6%	.	.
CSc1ncnc2c1ncn2CCCNCC1CCCO1 (configuration not stated)	4%	.	.	-8%	7%	.
CCCCCc1c(-c2ccccc2F)ncn1CCc1ccccc1OC	18µM*	.	.	-74%	16µM*	.
Cc1ccc(S(=O)(=O)N2CCN(C(=O)CSC3CCCC3)CC2)c(C)c1	-15%	21µM*	-22%	?	0%	-2%
O=C(NCC1CCCO1)c1csc(Nc2cccc3ccccc23)n1 (configuration not stated)	15µM*	?	11µM*	4%	18µM*	-10%
O=C(CCCN1C(=O)/C(=C/c2ccccc2)SC1=S)NCCCn1ccnc1	?	0%	5µM*	9%	?	4.5µM*
COc1ccc(C(c2c(NC(C)=O)sc3c2CCCC3)N2CCN(CCO)CC2)cc1OC (configuration not stated)	-26%	?	-3%	-1%	-18%	-24%
CSc1ccc2cc(CN(C)CCO)c(-c3ccc(Cl)cc3)nc2c1	.	.	.	18%	.	.
CCN(C(C)=O)C1CCN(C(C)c2ccccc2)C1 (configuration not stated)	.	.	.	6%	.	.
O=C(N/N=C/C(Cl)=C/c1ccccc1)c1ccncc1	21µM*	7%	-27%	-4%	9.2µM*	11%
COc1ccc(-n2nc(C(=O)N3CCC(C#N)CC3)c3c4ccccc4n(C)c3c2=O)cc1	-16%	.	.	12%	2%	.
Cc1ccccc1NC(=O)C(C)c1cccc(C(=O)c2ccccc2)c1 (configuration not stated)	?	-8%	8%	6%	-14%	0%
COc1ccc(C(=O)Nc2ccc(N3CCN(C)CC3)cc2)cc1	-7%	?	-25%[1.91 µM]	0%	?	3%
COc1cc2c(cc1OC)CC(=O)NC=C2	-4%	?	-30%	-8%	7%	-2%
CC1=C(C(=O)OCCOC(C)C)C(c2cc3c(cc2Br)OCO3)CC(=O)N1 (configuration not stated)	?	4%	5%	-2%	16µM*	-7%
COc1ccccc1NS(=O)(=O)c1ccc(-c2coc(C)n2)cc1	.	.	.	-3%	.	.
N#Cc1cccc(C(=O)Nc2ccc3ncnc(N4CCCCC4)c3c2)c1	.	.	.	0%	.	.

Screening data deposited in PubChem BioAssay by National Center for Advancing Translational Sciences (NCATS).
